High-throughput results from PubChem.
PAX8 inh HTS: lowers PAX8-driven luciferase in RMG-I cells | RMG-I TPO-luciferase reporter, SteadyGlo, 24 h | inhibition, % at 12.6 µM | 1.2% of 360,000 active | AID 652154;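 active = mean replicate inhibition at least 60% with every replicate also reaching 60%; inconclusive = only one of the two criteria is met; inactive = mean below 60% and not all replicates reaching 60%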;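 note: luciferase light reporting Pax8 driven TPO promoter activity; plate controls were median of neutral control wells for no effect and mitoxantrone controls for full effect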
MITF TRPM1 inh: MITF TRPM1 promoter inhibition in SK-MEL-5 cells; SK-MEL-5 TRPM1 promoter luciferase, 24 h; inhibition, % at 12.5 µM; 0.83% of 330,000 active;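 active = mean inhibition across replicates of 60% or more, whatever share of single replicates reaches that level; inconclusive = some that reach 60%, reason not given; inactive = mean inhibition across replicates below 60%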
Peg3 prom inh: Peg3 promoter activity inhibition; AID 588405; inhibition, % at 20 µM; HeLa PEG-Prom luciferase reporter, luminescence, overnight; 1.7% of 360,000 active;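 active = inhibition of at least 50% at 20 µM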
Shn3 3UTR inh: inhibitors of Schnurri-3 3'UTR reporter in osteoblasts; Clone20 osteoblast Shn3 3'UTR firefly luciferase, 24 h; inhibition, % at 12.5 µM; 0.52% of 360,000 active;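 active = mean inhibition of at least 75% with every replicate also reaching 75%; inconclusive = mean inhibition at least 75% but some replicate below; inactive = mean inhibition below 75%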;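 note: 0% = median of neutral control wells and 100% = pilot-screen positive control compound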
HIF-2a inh: blocks HIF-2a reporter activity; AID 624352; 0.72% of 360,000 active; inhibition, % at 18.8 µM; 786-0 RCC cells HIF-2a reporter, luciferase luminescence, overnight;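 active = inhibition of the luminescence signal of 40% or more relative to plate controls, in a single-dose primary screen at 18.75 µM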
EBV LMP1 NFkB: reduces LMP1-driven NF-kappaB luciferase signal; LMP1-induced NF-kappaB luciferase reporter cells, luminescence; inhibition, % at 12.5 µM; 0.69% of 350,000 active; AID 504558; in the data active = inhibition above about 41%; inconclusive = no clear call, values can overlap the other calls;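 note: 0% = neutral control wells and 100% = reference inhibitor control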
Mdm2-MdmX confirm: Mdm2/MdmX (human) interaction inhibition, confirmed. shares compounds with HIF-2a inh. 99% of 740 active. SaOS-2 split-luciferase Mdm2/MdmX complementation, luminescence. inhibition, % at 8 µM;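 active = mean inhibition of the luminescence signal across two replicates at or above 26 percent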
Target sequence (O15151 whole entry, looked up): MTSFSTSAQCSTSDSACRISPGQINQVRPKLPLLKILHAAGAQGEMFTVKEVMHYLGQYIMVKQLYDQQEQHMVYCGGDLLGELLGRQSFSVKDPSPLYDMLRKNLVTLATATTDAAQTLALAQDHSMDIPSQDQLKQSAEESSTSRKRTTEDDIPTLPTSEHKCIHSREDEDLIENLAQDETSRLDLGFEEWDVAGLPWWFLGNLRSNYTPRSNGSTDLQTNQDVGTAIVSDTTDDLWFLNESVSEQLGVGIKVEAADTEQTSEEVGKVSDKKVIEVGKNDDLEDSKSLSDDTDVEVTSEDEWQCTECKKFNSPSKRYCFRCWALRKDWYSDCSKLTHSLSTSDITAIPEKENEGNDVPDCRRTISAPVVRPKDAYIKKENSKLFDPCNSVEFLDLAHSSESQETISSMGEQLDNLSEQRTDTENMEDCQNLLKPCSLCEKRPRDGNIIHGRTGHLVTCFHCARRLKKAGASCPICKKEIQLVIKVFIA
Target sequence (Q00987 whole entry, looked up): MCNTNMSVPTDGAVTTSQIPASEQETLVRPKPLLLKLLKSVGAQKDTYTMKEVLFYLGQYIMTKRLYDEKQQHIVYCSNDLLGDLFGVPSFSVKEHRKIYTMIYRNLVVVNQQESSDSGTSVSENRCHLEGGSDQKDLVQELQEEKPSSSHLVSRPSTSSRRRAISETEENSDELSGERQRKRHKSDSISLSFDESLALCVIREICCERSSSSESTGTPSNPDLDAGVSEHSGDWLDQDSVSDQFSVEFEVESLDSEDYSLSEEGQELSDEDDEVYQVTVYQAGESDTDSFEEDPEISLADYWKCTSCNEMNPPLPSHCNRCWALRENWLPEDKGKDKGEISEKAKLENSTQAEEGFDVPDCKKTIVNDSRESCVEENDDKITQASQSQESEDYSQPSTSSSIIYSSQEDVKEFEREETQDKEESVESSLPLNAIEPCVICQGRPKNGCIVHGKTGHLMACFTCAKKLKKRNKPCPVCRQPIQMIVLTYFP
HIF-2a conf: confirmation of HIF-2a inhibitors | 56% of 1,800 active | inhibition, % at 18.8 µM | 786-0 RCC cells, HIF-2a luciferase reporter luminescence, overnight | shares compounds with HIF-2a inh;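 active = mean inhibition across four replicates of at least 40 percent at the single tested concentration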
HIF-1a counter: inhibits HIF-1a reporter, a counter-screen for HIF-2a inhibitors. 72% of 1,800 active. MiaPaCa-2 HIF-1a luciferase reporter, desferoxamine, overnight. AID 651589. inhibition, % at 18.8 µM. shares compounds with HIF-2a inh;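 active = mean inhibition of the reporter signal across four replicates at the single tested dose of 50% or more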
* hit, by the source's call; u = inconclusive; x = no result given. Rows were chosen to be rich in hits. Some 2.8% of all compounds tested hit in one or more screens of this group.

SMILES	PAX8 inh HTS	MITF TRPM1 inh	Peg3 prom inh	Shn3 3UTR inh	HIF-2a inh	EBV LMP1 NFkB	HIF-2a conf	HIF-1a counter	others
COc1ccc(/C=N\NC(=O)c2ccc(=O)[nH]n2)cc1O	14	0	1	-8	28	0	x	x
Cc1c(NC(=O)COC(=O)c2c3c(nc4ccccc24)CCCC3)c(=O)n(-c2ccccc2)n1C	-4	5	5	-34	12	9	x	x
CC(=O)N1CC(=O)N2[C@H](CO)[C@H](c3ccc(-c4ccc(C)cc4)cc3)[C@@H]2C1	-2	x	x	x	x	x	x	x
CC(C)NC(=O)N(C)C[C@@H]1Oc2ccc(NS(=O)(=O)c3ccc(F)cc3)cc2CC(=O)N([C@@H](C)CO)C[C@@H]1C	-10	x	x	x	x	x	x	x
O=C(Nc1ccc(OCc2ccccc2Cl)cc1)c1cccnc1	-21	31	8	41	48*	9	83*	89*
CCOc1ccccc1NC(=O)N1CCC(C(=O)c2ccc(F)cc2)CC1	-8	-4	14	-16	41*	9	-6	24
COc1ccc(NC(=O)Nc2ccc3c(c2)C(=O)N([C@@H](C)CO)C[C@@H](C)[C@@H](CN(C)Cc2ccc(Oc4ccccc4)cc2)O3)cc1	42	x	x	x	x	x	x	x
C[C@@H]1CN([C@@H](C)CO)C(=O)c2cc(N(C)C)ccc2O[C@H]1CN(C)C(=O)Nc1ccccc1	13	x	x	x	x	x	x	x
Fc1ccc(Sc2nc(-c3ccccc3)nnc2C(F)(F)F)cc1	x	19	84*	14	85*	1	26	89*
NC(=O)C1=C(c2ccccc2)c2ccccc2C1=O	-8	37	22	-6	51*	1	39	-3
Clc1cccc(-c2ccc3ncnc(NCc4cccs4)c3c2)c1	3	5	12	4	10	-2	x	x
COc1ccc(/C=N/NC(=O)c2cc(C34CC5CC(CC(C5)C3)C4)[nH]n2)cc1O	x	2	17	-27	55*	-14	0	32
CCOc1ccc(Nc2nc(N)nc(CCl)n2)cc1	110*	16	77*	-35	-125	14	x	x	Mdm2-MdmX confirm=103*
Cc1cccc(/C=C(\c2nc3ccccc3[nH]2)S(=O)(=O)c2ccccc2)c1	106*	86*	112*	93*	88*	10	92*	105*
c1csc(C2=Nn3c(nnc3-c3ccncc3)SC2)c1	x	-13	-12	24	-1	-1	x	x	Mdm2-MdmX confirm=93*
Cc1ccc(/C(O)=C/C(=O)C(=O)NNC(=O)C(O)(c2ccccc2)c2ccccc2)cc1	x	15	12	-1	4	-5	x	x
Cn1c(=O)n(C)c2cc(NC(=O)CCl)ccc21	0	29	-42	-21	51*	-56	23	81*
Cn1ncc2c(O/N=C(\N)c3ccc(C(F)(F)F)cc3)ncnc21	92*	9	107*	27	94*	-11	-13	-51
O=C(Cc1ccc(-c2ccccc2)cc1)Nc1ccccn1	-8	-63	-122	-40	-190	-2	x	x
Cc1c(CCC(=O)N2CCC(C(=O)O)(c3ccccc3)CC2)c(=O)oc2cc3oc4c(c3cc12)CCCC4	x	54	-61	23	63*	8	78*	43
NNC(=O)c1cccc(COc2ccc(Br)cc2)c1	-16	-6	-202	-22	0	38	x	x
COC(=O)Cn1ccc(-c2ccc(Cl)cc2)c(C#N)c1=O	-11	1	-3	-1	57*	-1	4	2
COCCNC(=O)C[C@H]1C=C[C@H](NC(=O)NC2CCCCC2)[C@H](CO)O1	-14	x	x	x	x	x	x	x
N#Cc1c(N2CCCC(O)C2)nc(N)c2c(N)nc3c(c12)CC(=O)N3C12CC3CC(CC(C3)C1)C2 (stereo not given)	32	6	41	7	36	-16	x	x	Mdm2-MdmX confirm=91*
N#CC1(NC(=O)Cn2ncc(Cl)c(Cl)c2=O)CCCCC1	91*	49	93*	24	87*	-43	59*	107*
SMILES	PAX8 inh HTS	MITF TRPM1 inh	Peg3 prom inh	Shn3 3UTR inh	HIF-2a inh	EBV LMP1 NFkB	HIF-2a conf	HIF-1a counter	others
O=C(/C=C\Nc1ccccn1)c1ccccc1	x	28	-5	16	-12	33	x	x
O=C(Nc1ccccc1F)N[C@H]1CC[C@H](CC(=O)N2CCCCC2)O[C@H]1CO	-12	x	x	x	x	x	x	x
Cc1cccc(Oc2sc(C(=O)c3ccccc3)c(N)c2C#N)c1	x	3	42	-4	43*	7	20	43
CCOC(=O)c1nnc(-c2ccccc2)nc1Sc1ccccc1Cl	x	15	51*	-3	63*	16	11	92*
O=C(NC[C@H]1[C@@H](c2ccccc2)[C@H](CO)N1Cc1cccnc1)c1ccccn1	-10	x	x	x	x	x	x	x
COc1ccc(OCc2cccc(C(=O)Nn3cc([N+](=O)[O-])cn3)c2)cc1	93*	60	-135	-26	62*	83*	84*	-47
CC(C)(C)C(=O)/C(=C/c1ccc(Cl)cc1)n1cncn1	86*	94*	105*	u	93*	-6	88*	98*
COc1ccc2c3c(n(C)c2c1)[C@@H](CO)NCC31CCN(C(=O)Nc2ccc(F)cc2F)CC1	8	x	x	x	x	x	x	x
O=C(C[C@H]1CC[C@@H]2[C@H](COC[C@H](O)CN2S(=O)(=O)c2ccccc2)O1)NCCN1CCCCC1	0	x	x	x	x	x	x	x
